# Reference: PubChem BioAssay (NCI)
# The panel holds about 83,000 compounds, 20% with a hit somewhere; the sample as a whole holds those more often.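 48-hour exposure, single concentration, 96-well plates; percent growth endpoint where 0 means no net growth. Active: below 10.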 The source made the active and inactive calls.
# Tested on: A549/ATCC NSCLC
# Test: NCI-60 one-dose screen, 48 h (100 = growth as untreated, 0 = no growth, -100 = all killed)
# Conditions: 10 µM unless noted
# Procedure: Growth inhibition of the A549/ATCC human Non-Small Cell Lung tumor cell line is measured as a screen for anti-cancer activity. Cells are grown in 96 well plates and exposed to the test compound for 48 hours. Compounds are tested at a single concentration, which is 10^-5 M for most compounds. The reported endpoint is percent growth (GI% or GIPRCNT), where numbers from 0 - 100% represent growth inhibition, and numbers from -100% - 0 represent cell death. For example, a value of 40 represents 60% growth inhibition. A value of 0 means no net growth occurred over the course of the experiment. A value of -40 indicates 40% of cells at the beginning of the experiment died by the end of the experiment. A value of -100 means all cells are dead at the end of the experiment.
# NCI-60 Human Tumor Cell Lines Screen was performed using the standard one-dose NCI protocol, which is described in more detail at https://dtp.cancer.gov/discovery_development/nci-60/default.htm.
# Compounds with GIPRCNT values below 10 were considered active. Activity score was based on GIPRCNT using the following formula: […]
# Score is 0 for GIPRCNT values of 100 or above, 50 for GIPRCNT values of 0, and 100 for GIPRCNT values of -100.
row,SMILES,growth
1,CCNC(=O)Oc1ccc(/C(=C(/C)c2ccc(Cl)cc2)c2ccc(OCCN(C)C)cc2)cc1,71.6% (inactive)
2,CCNCc1c(-c2cccc(OC(F)(F)F)c2)[nH]c2ccc(N3CCCC3)cc2c1=O,40.2% (inactive)
3,O=C(Nc1cc(F)cc2cccnc12)c1cnc(N2CCOCC2)cn1,95.3% (inactive)
4,Clc1ccc(-c2csc(N/N=C/c3nc4ccccc4n3C3CC3)n2)cc1,95.5% (inactive)
5,Cn1cc(-c2nn3c(=O)cc(-c4ccccc4)nc3s2)c2cc(F)ccc21,36.7% (inactive)
6,N#C/C(=C\c1ccc(-c2ccc(F)cc2)o1)C(=O)Nc1ncc(Cc2ccc(Cl)cc2Cl)s1,-48% (active)
7,C=CCn1c(SCC(=O)Nc2cccc(C(=O)/C=C/c3ccc(Br)cc3)c2)nc2ccccc2c1=O,86.4% (inactive)
8,NC(=O)C(=Cc1ccc(Cl)cc1)C(N)=O,74.5% (inactive)
9,COC[C@]12CC[C@@H](C)[C@H](C)[C@H]1C1=CC[C@@H]3[C@@]4(C)CCCNC(C)(C)[C@@H]4CC[C@@]3(C)[C@]1(C)CC2,20.8% (inactive)
10,COc1ccc(NS(=O)(=O)c2ccc(-c3cnc(C4CC4)o3)cc2)cc1Cl,46.1% (inactive)
11,CC1OC(O[C@@H]2[C@H](O)C(CO)OC(O[C@H]3COC(O[C@H]4CC[C@]5(C)[C@H]6CC[C@]78OC[C@@]9(CC[C@](C)(C=O)C[C@H]97)C(=O)C[C@@]8(C)[C@]6(C)CC[C@H]5C4(C)C)[C@@H](O)[C@@H]3O)[C@H]2OC2OC[C@@H](O)[C@@H](O)[C@@H]2O)[C@@H](O)[C@@H](O)[C@H]1O (stereo not given in full),90.6% (inactive)
12,COc1ccc(N2C(=O)c3cc(OC)c(OC)cc3NC2SCc2ccccc2)cc1 (stereo not given),110% (inactive)
13,O=C(Nc1cccc(-c2nc(-c3ccc(NC(=O)c4cccs4)cc3Cl)no2)c1)Nc1ccc(NC(=O)C2CC2)c(C(F)(F)F)c1,-27.7% (active)
14,Cn1nc(Nc2ccccc2)c(C(=O)NN)c1N,98.3% (inactive)
15,CCCCCCNC(=O)Oc1ccc(/C(=C(\C)c2ccc(OC)cc2)c2ccc(OCCN(C)C)cc2)cc1,74.7% (inactive)
16,O=C1Nc2ccc(Cl)cc2/C1=C/c1ccc(OCc2ccc(Br)cc2F)cc1,102% (inactive)
17,COc1cc(CNC(=O)Cc2ccccc2[N+](=O)[O-])ccc1OCC(=O)NO,106% (inactive)
18,O=C(NNc1nc2cc(F)cc(F)c2n2cccc12)c1ccncn1,13.4% (inactive)
19,C/C(=N\NC(=S)Nc1ccc(Br)cc1)c1cc2ccccc2oc1=O,27.3% (inactive)
20,CNC(=O)c1cc(Oc2ccc3nc(NC(=O)c4ccc(CN5CCN(C)CC5)c(C(F)(F)F)c4)sc3c2)ccn1,66.4% (inactive)

row,SMILES,growth
1,CN1CCN(c2nc(-c3cnc4ccccc4n3)cc3ccccc23)CC1,75.9% (inactive)
2,CCOC(=O)c1nn(-c2ccc(C)cc2)c(=O)c2c(N)c(C#N)c(-c3ccc(OC)cc3)cc12,108% (inactive)
3,COc1ccc(-c2nc3cc(Cl)c(Cl)cc3n2CC(=O)N=Nc2c(O)[nH]c3ccc(Br)cc23)cc1,-28.9% (active)
4,CN1CCN(c2ccc(C(=O)/C=C/c3ccc(Cl)c(C(F)(F)F)c3)cc2)CC1,72.8% (inactive)
5,O=C(NCCCNc1cc(-c2cn(-c3ccccc3)nc2-c2cccc(O)c2)ccn1)Nc1ccc(F)cc1,29.2% (inactive)
6,CCOc1c(C#N)c(Nc2ccc(S(N)(=O)=O)cc2)c(C#N)c2nnc(C)n12,104% (inactive)
7,O=C(/C=C1\C=CN(CCCCF)c2ccccc21)n1ccc2ccccc21,104% (inactive)
8,COc1cc(OC)c(S(N)(=O)=O)cc1C(=O)/C=C/c1ccccc1,57.1% (inactive)
9,C=CCn1c(SCC(=O)Nc2cccc(C(=O)/C=C/c3cccc([N+](=O)[O-])c3)c2)nc2ccccc2c1=O,94.1% (inactive)
10,COc1ccc2c(c1)oc1c3[nH]c4ccccc4c3c3c(c21)C(=O)N(O)C3=O,74.3% (inactive)
11,N#Cc1c(-c2ccccc2)cc(-c2c[nH]c3ccccc23)nc1-c1c[nH]c2ccccc12,98.7% (inactive)
12,CN(c1ccc(Br)cc1)S(=O)(=O)c1ccc(-c2cnc(C3CC3)o2)cc1,26.3% (inactive)
13,O=C1c2c(c3c4ccc(Br)cc4oc3c3[nH]c4ccccc4c23)C(=O)N1CCO,48.7% (inactive)
14,CCOc1ccc2nc(NC(=O)Nc3ccccc3C)sc2c1,54.7% (inactive)
15,CC(C)(C)CC(C)(C)n1nnnc1C(Nc1ccccc1)c1cc2cccc3ccc4cccc1c4c32 (stereo not given),78.5% (inactive)
16,Cc1cc(=O)n2nc(-c3c[nH]c4ccccc34)sc2n1,96.3% (inactive)
17,Cc1cc(NS(=O)(=O)c2ccc(-c3cnc(C4CC4)o3)cc2)ccc1I,48.1% (inactive)
18,Cc1nn(-c2ccc(Br)cc2)c2nc(CCl)[nH]c(=O)c12,96.9% (inactive)
19,CC(C)C(=O)Nc1ccc(-c2nc(-c3cccc(O)c3)c(-c3ccnc(Br)c3)[nH]2)cc1,69.8% (inactive)
20,C=C(C)C(=O)O[C@H]1C[C@@]2(C)OC(=CC2=O)/C(C)=C\[C@H]2OC(=O)C(=C)[C@H]12,58.5% (inactive)
